# Pf growth 96h: Primary qHTS for delayed death inhibitors of the malarial parasite plastid, 96 hour incubation; P. falciparum luciferase reporter growth, 96 h; Potency, µM (doses to about 28.7 µM), inactives show at the top dose activity change, negative = inhibition, usual class: inhibitors; 320,000 compounds, 6.9% hits; AID 504834, 2011; further: potency means the concentration at half of the fitted maximal effect; on the % scale 0 is the no-effect control and ±100 the full control effect
#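 96 h incubation, 37 C, 5% CO2, of luciferase-reporter P. falciparum-infected RBCs (2% hematocrit, 0.05% parasitemia final) with test compounds; endpoint luminescence.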
# Shiga inhibitor: A qHTS for Small Molecule Inhibitors of Shiga Toxin; Vero cells, Shiga toxin protein synthesis inhibition reporter; AID 2315, 2010; 290,000 compounds, 9.2% hits; inhibition, % at 38.7 µM; in the data active means inhibition mostly above about 28%, no sharp cut-off; inactive means mostly below about 43%; further: 0% is about no effect
# CHX counter: Cycloheximide Counterscreen for Small Molecule Inhibitors of Shiga Toxin; cell reporter, cycloheximide protein synthesis inhibition counterscreen; max response, %; 300,000 compounds, 12% hits; AID 2314, 2010; in the data active means max response mostly above about 13%, no sharp cut-off; inactive means mostly below about 14%; further: read at 38.3 µM for the half of the compounds with a filed dose; 0% is about no effect
# Pf growth 48h: Primary qHTS for delayed death inhibitors of the malarial parasite plastid, 48 hour incubation; P. falciparum luciferase growth in erythrocytes, 48 h; Potency, µM (highest dose often 28.7 µM), without a hit: at the highest dose activity change, negative = inhibition, hits mostly inhibitors; 310,000 compounds, 5.9% hits; AID 504832, 2011; further: potency means the concentration at half of the fitted maximal effect; on the % scale 0 is the no-effect control and ±100 the full control effect
#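 Luciferase-expressing parasites in RBCs, 2% Hct / 0.1% parasitemia final; RPMI 1640 + 0.5% Albumax; 37 C, 5% CO2, one generation; luminescence read-out, lower signal = inhibition.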
# NS1 inh: qHTS Assay for Inhibitors of Influenza NS1 Protein Function. Potency, µM (series often up to 46.1 µM), without a hit: top-dose activity, positive = more growth. 270,000 compounds, 0.4% hits; calls by dose curve; further: potency means the concentration at half of the fitted maximal effect; actives are rising curves; nearly all actives have a fitted effect of over 50% in size
#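 A cell-based growth assay was used: compounds that relieve NS1-induced slow growth of budding yeast raise OD600. Assay medium was yeast nitrogen base with ammonium sulphate and -URA supplement, pH 6.0, with 2% galactose.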
# An asterisk follows results filed as active; i = inactive; ? = inconclusive; · = not tested or not shown; + = active, no number; [ ] = dose if it differs, or a comment. This is a sample that favours compounds with a hit; in the whole collection about 21% have one here. Unless noted, the call rests on the fitted dose curve; in most records, active means well fitted inhibition curve with a large enough effect; inconclusive means small, poorly fitted or top-dose-only effect, or another doubt; inactive means no such curve, though single readings can be large or run the other way.
SMILES,Pf growth 96h,Shiga inhibitor,CHX counter,Pf growth 48h,NS1 inh
Cc1cc(C)cc(N(CC(=O)NCC2CCCO2)C(=O)CCC(=O)Nc2cc(C)on2)c1 (stereo not given),·,34.4,1.1,-3.8%,-5.9%
CC(=O)NC(Cc1c[nH]c2ccccc12)C(=O)Nc1ccc2c(c1)OCO2 (stereo not given),-17.3%,38.4*,9.3,-1.5%,-3.3%
CN(C)c1ccc(C2/C(=C(/O)c3ccc(Br)cc3)C(=O)C(=O)N2C)cc1 (stereo not given),5.86µM*,-2.8,-2.0,·,11.4%
N/C(=N/OC(=O)c1ccccc1F)c1nonc1N,-19.8%,64.0*,35.4*,48.6%,-8.3%
O=c1c(C(c2ccc(F)cc2)c2c(O)nc3n(c2=O)CCCS3)c(O)nc2n1CCCS2,0.0%,2.2,-1.7,-2.3%,0.7%
Cc1cc(C)c(NC(=O)CSc2nnc(SCC(=O)Nc3c(C)cc(C)cc3C)n2N)c(C)c1,-29.1%,-13.1,2.1,·,6.0%
NC(=O)c1c(NC(=S)Nc2ccc(F)cc2)sc2c1CCCC2,2.9%,39.7,17.5*,16.6%,-0.3%
CCOC(=O)Cn1c2c(c(=N)c3ccccc31)CCC2,0.37µM*,7.7,-1.4,?,3.1%
CC1(C)Cc2c(cnn2-c2ccccc2)C(=O)/C1=N\NC(=O)c1ccccc1O,·,32.2,16.3*,?,-74.4%
Fc1ccccc1/C=N/Nc1nn[nH]n1,96.7%,-12.7,1.3,·,2.6%
COc1ccc(Nc2nc(N)nc(SCc3nnc(C)s3)n2)cc1,?,40.0,24.8*,71.9%,-1.7%
CCOc1ccccc1N1CC(C(=O)Nc2ccccc2N2CCOCC2)CC1=O (stereo not given),?,17.3,37.9*,?,4.5%
CCc1ccccc1NC(=O)COc1cccc2ccc(C)nc12,-3.3%,-1.9,-5.0,-11.4%,-15.5%
O=C(Nc1ccc2ccccc2n1)c1ccccc1Cl,391.5%,55.8*,39.2*,194.4%,-3.1%
Cc1cc(=O)oc2c(N)c(O)ccc12,?,37.6*,16.9,-8.1%,-33.6%
CCCCN(CCCC)CCCOC(=O)c1ccc(N)cc1,?,11.3,-4.4,-5.6%,-2.3%
NC(=S)n1[nH]c(-c2ccc([N+](=O)[O-])cc2)c(N=Nc2ccc(O)cc2)c1=O,-25.8%,-5.8,-2.5,·,-3.6%
O=c1[nH]c(SCc2cccc(Cl)c2)nc2[nH]ncc12,-4.0%,17.5,20.5*,5.2%,2.3%
O=C(OCC(=O)N1CCc2ccccc2C1)c1cccnc1Cl,13.7%,114.1*,35.6*,11.6%,·
CCOC(=O)c1cccc(NC(=O)c2ccc(N(C)C)cc2)c1,30.9%,108.3*,67.9*,161.5%,6.6%
CC(=O)OCC(=O)Nc1ccc(SC(F)F)cc1,3.4%,-6.0,8.5,15.5%,0.6%
CCN(CC(=O)Nc1ccc(NC(C)=O)cc1)C(=O)c1cccc(-n2cccc2)c1,-8.9%,·,·,-1.4%,·
COc1ccc(/C=N\Nc2ccc([N+](=O)[O-])cc2)c(C(=O)O)c1OC,?,-4.6,-2.1,12.6%,-44.6%
Cc1cc2n(n1)C(c1ccc3c(c1)OCO3)Nc1ccccc1-2 (stereo not given),27.2%,-1.7,10.9,42.5%,-27.7%
O=C(Nc1cccc(/C=C/c2ccccn2)c1)c1cc(Cl)ccn1,80.6%,43.3*,28.6*,107.5%,-5.3%
SMILES,Pf growth 96h,Shiga inhibitor,CHX counter,Pf growth 48h,NS1 inh
COc1cc(C2c3[nH]c4ccccc4c3C[C@H]3C(=O)N(C4CC4)CC(=O)N23)ccc1OC(C)C (stereo not given in full),9.28µM*,-7.3,-6.7,9.28µM*,-6.0%
S=C(Nc1ccc(Nc2ccccc2)cc1)Nc1ccccn1,-35.4%[5.75 µM],100.0*,37.5*,?,-1.1%
CCNc1ccccc1CP(=O)(c1ccccc1)c1ccccc1O (stereo not given),11.7µM*,0.7,-4.1,13.1µM*,20.7%
Cc1nn(-c2ccccc2)c(Cl)c1/C=N/Nc1ccc(Cl)c(C(=O)O)c1,396.8%,98.3*,87.4*,245.0%,5.8%
CCOC(=O)c1ccc(N2C(=O)C(CC(=O)NC)N(CCc3ccc(OC)c(OC)c3)C2=S)cc1 (stereo not given),1.7%,-4.7,10.7,13.1µM*,-3.0%
COc1cccc(C(=O)OCCCN(C)C)c1,32.4%,31.9,-2.2,13.1%,0.0%
C=CCOc1cccc(C2c3c(oc4ccc(F)cc4c3=O)C(=O)N2CCCN2CCOCC2)c1 (stereo not given),5.6%,1.1,-2.4,11.7µM*,?
O=c1c2ccccc2ncn1-c1ccc([N+](=O)[O-])c(C(F)(F)F)c1,17.4%,1.8,-2.3,35.3%,14.0%
Cc1occc1C(=O)N/N=C/c1c[nH]c2ccccc12,37.4%,96.0*,47.6*,62.4%,-7.8%
O=C(NCc1ccc(F)cc1)c1cc2n(n1)C(C(F)(F)F)CC(C1CC1)N2 (stereo not given),?,29.0,-4.9,·,?
Fc1ccccc1/C=N/Nc1ccc(Cl)nn1,45.0%,37.7*,10.1,·,-2.5%
Cc1ccc(OCC(=O)NCc2cccs2)c([N+](=O)[O-])n1,27.3%,20.6,23.3,27.9%,0.1%
COCCCNC(=O)CNC(=O)c1nn(-c2ccc(OC)c(Cl)c2)c(=O)c2ccccc12,0.0%,-4.9,-1.4,·,-2.0%
CCCCn1c(N)c(N(CC(C)C)C(=O)c2ccc(-c3ccc(C(C)=O)cc3)o2)c(=O)[nH]c1=O,-17.6%,·,·,-5.0%,·
CCn1nc(/C=C/c2ccccc2)nc2c(=O)n(C)c(=O)nc1-2,11.7µM*,28.6,11.1,-3.3%,-1.6%
O=C(COC(=O)CNC(=O)c1ccccc1F)NC12CC3CC(CC(C3)C1)C2,-20.7%,·,·,-7.8%,·
CCOc1ncccc1C(=O)OCC(=O)NC1CCCCCC1,?,·,·,39.4%,·
Cc1ccc(C(=O)CSc2cc(C)[nH]c(=O)n2)cc1,138.5%,84.1*,36.8*,150.9%,16.0%
CO[C@H]1[C@H](O[C@H]2O[C@@H](C)[C@@H](O[C@@H]3C[C@](C)(O)[C@H](OC(=O)CC(C)C)[C@H](C)O3)[C@@H](N(C)C)[C@@H]2O)[C@@H](CC=O)C[C@@H](C)[C@@H](O)/C=C\C=C/C[C@@H](C)OC(=O)C[C@H]1OC(C)=O,0.405µM*,·,·,4.55µM*,·
Cc1ccc(C(=O)NCCNC(=O)c2ccc(F)cc2)cn1,-5.9%,2.1,-7.3,20.4%,13.8%
COc1cccc(OC)c1C1=NCC(=O)Nc2c1oc1ccc(Br)cc21,1.85µM*,-8.1,-3.8,?,-64.4%
Cc1ccc(S(=O)(=O)N(C)C)cc1NC(=S)Nc1cccc2ccccc12,-2.1%,13.3,-2.0,?,24.5%
CCC(=O)Nc1ccc2nc(SCC(=O)N3CCOCC3)sc2c1,31.9%,7.7,13.1,-13.0%,·
Cc1ccc(C)c(NC2=NS(=O)(=O)c3ccccc32)c1,18.2%,-7.8,-2.4,-7.1%,2.2%
S=C(NC1CCCCC1)N1CCOCCOCCN(C(=S)NC2CCCCC2)CCOCCOCC1,10.4µM*,-5.3,-2.5,?,9.1%
CCCNC(=O)c1ccc(N2CC3CC(C2)c2cccc(=O)n2C3)c(NC(=O)Nc2ccc(CC)cc2)c1 (stereo not given),5.3%,17.5,-3.1,?,14.8%
CCOC(=O)C1(C)NC(c2cc(OC)c(OC)c(OC)c2)C2C(=O)N(CC)C(=O)C21 (stereo not given),18.9%,-22.6,-1.7,0.0%,1.2%

# Assay outcomes: PubChem BioAssay, National Center for Advancing Translational Sciences (NCATS)
